Targets with a hit are over-represented here; the source holds about 8,800 in all. About 0.5% of all pairs of compound and target were hits.
Each target was assayed with NC(=O)Nc1cc(-c2cccc(F)c2)sc1C(=O)N[C@H]1CCCNC1 (assay: log2 fold change, soluble protein after heating vs DMSO (PISA); higher = thermal stabilisation; K562 lysate, 10 uM; active = over 0.2 and 3.5 SD of the protein, either way, in both replicates (recomputed)).
How it was run: (§1)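 To prepare the extract, K562 pellets were dounce-homogenised in PBS pH 7.4 with 1 mM MgCl2, giving crude material at 1 mg/mL protein. This was treated with 10 μM compound for 30 min, then heated in aliquots for 3 min over 48°C-58°C before pooling and addition of NP-40 to 0.5% at 4°C. Centrifugation at 21,000xg for 90 min left soluble protein in the supernatant, which TMTpro 16plex LC-MS/MS quantified with equalised channel sums. Results are log-two fold changes in thermal stability compared with solvent controls, from duplicates.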

UniProt Q8N302, sequence (Q8N302 whole entry, looked up): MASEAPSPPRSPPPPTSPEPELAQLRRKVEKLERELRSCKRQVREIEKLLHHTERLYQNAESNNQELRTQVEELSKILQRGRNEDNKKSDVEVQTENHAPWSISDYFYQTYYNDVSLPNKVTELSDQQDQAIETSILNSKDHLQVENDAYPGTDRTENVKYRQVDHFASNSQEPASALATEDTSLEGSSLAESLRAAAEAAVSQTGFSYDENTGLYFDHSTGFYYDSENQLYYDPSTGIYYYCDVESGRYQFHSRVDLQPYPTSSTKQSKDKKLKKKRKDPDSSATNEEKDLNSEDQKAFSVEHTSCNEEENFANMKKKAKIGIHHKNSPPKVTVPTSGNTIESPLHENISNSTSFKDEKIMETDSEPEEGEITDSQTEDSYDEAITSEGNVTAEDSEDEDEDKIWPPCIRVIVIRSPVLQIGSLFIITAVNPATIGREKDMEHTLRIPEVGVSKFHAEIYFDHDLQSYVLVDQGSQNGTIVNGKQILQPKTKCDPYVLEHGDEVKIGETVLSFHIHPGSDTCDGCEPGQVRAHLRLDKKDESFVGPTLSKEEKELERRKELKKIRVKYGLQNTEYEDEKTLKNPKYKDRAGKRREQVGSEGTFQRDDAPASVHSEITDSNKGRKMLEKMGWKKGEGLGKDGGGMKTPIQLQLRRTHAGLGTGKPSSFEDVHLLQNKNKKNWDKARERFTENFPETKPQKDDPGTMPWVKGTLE
UniProt O15440, sequence (O15440 whole entry, looked up): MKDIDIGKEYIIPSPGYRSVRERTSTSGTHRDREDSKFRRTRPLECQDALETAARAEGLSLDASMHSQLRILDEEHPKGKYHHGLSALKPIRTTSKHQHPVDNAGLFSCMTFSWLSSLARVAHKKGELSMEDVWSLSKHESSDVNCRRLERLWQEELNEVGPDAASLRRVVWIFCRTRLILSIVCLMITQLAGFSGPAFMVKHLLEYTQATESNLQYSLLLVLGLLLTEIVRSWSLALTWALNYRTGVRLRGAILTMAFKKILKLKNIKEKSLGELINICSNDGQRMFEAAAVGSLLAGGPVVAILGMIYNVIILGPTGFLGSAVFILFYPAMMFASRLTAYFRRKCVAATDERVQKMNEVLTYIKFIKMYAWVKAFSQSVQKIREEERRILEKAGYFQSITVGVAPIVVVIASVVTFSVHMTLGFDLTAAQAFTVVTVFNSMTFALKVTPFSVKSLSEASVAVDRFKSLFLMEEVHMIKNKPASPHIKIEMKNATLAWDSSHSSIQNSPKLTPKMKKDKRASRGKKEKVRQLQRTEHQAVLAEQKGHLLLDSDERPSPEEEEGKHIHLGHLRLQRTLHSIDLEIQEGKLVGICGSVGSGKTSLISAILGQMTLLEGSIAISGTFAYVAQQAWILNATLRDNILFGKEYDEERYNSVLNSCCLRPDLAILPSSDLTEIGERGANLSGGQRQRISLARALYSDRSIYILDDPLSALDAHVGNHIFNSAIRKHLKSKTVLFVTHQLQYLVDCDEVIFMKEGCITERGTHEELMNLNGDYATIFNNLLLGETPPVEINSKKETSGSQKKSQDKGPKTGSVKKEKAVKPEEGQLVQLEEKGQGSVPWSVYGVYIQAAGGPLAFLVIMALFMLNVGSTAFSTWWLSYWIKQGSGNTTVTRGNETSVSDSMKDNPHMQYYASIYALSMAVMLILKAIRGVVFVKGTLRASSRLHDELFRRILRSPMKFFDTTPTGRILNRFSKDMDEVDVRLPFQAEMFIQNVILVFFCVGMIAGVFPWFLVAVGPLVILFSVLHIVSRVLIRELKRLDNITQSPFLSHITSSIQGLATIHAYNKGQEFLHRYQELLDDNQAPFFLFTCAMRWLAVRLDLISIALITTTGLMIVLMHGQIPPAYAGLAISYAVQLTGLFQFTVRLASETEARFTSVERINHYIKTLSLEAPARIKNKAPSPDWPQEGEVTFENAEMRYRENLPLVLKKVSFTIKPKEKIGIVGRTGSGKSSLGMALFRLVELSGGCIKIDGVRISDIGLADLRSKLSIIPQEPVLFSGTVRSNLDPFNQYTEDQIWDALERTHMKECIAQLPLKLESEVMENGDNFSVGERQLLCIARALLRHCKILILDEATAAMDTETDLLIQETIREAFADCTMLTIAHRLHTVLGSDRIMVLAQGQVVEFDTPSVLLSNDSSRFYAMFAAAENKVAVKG
UniProt Q9P1F3, sequence (Q9P1F3 whole entry, looked up): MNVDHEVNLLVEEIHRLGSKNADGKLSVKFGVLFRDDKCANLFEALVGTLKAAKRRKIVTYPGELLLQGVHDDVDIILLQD
UniProt P30838, sequence (P30838 whole entry, looked up): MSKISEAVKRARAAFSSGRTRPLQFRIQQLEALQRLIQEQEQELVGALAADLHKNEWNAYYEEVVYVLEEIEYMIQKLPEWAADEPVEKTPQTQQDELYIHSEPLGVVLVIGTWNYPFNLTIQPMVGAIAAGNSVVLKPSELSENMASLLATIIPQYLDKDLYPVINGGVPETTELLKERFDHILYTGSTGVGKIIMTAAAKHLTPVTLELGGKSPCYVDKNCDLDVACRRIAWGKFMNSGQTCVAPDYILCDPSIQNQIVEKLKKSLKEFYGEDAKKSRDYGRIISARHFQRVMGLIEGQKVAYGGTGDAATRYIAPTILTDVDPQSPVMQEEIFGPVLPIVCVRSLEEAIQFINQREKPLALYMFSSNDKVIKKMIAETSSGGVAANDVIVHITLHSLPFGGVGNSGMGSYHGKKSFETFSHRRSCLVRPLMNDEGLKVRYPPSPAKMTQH
UniProt P00519, sequence (P00519 whole entry, looked up): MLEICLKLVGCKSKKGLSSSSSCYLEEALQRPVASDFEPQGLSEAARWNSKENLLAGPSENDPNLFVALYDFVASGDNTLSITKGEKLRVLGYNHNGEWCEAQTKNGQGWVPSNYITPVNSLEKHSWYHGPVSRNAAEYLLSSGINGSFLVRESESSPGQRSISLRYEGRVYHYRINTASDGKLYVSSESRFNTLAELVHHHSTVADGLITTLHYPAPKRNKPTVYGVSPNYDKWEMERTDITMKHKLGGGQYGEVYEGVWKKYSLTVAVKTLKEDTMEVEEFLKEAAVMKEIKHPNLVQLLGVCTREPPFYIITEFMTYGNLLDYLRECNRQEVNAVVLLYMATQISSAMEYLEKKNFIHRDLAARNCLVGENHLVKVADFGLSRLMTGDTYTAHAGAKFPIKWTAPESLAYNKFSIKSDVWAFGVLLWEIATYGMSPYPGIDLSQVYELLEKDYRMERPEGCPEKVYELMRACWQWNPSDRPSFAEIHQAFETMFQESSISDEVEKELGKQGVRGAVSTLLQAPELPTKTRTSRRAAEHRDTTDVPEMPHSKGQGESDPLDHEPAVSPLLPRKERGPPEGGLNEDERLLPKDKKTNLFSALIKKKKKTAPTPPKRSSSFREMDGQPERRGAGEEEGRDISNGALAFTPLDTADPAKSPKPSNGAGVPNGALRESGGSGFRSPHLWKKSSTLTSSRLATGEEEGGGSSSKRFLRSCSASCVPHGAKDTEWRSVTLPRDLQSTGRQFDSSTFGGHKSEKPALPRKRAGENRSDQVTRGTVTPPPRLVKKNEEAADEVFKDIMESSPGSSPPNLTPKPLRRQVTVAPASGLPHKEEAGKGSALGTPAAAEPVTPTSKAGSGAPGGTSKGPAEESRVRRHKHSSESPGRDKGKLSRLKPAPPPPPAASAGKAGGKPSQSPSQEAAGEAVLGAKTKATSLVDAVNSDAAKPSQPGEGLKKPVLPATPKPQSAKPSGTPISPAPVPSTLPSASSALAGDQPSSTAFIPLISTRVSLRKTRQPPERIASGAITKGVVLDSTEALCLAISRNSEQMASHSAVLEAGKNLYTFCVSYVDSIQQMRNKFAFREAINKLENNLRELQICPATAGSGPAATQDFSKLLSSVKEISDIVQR
UniProt P27216, sequence (P27216 whole entry, looked up): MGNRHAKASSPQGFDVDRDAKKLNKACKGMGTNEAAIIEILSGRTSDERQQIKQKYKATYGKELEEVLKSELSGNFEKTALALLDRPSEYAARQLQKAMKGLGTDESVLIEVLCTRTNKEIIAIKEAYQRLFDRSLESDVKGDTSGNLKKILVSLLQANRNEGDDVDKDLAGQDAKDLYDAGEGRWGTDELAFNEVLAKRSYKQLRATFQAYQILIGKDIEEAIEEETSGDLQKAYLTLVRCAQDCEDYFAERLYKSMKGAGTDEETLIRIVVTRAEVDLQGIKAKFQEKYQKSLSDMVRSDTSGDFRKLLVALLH
UniProt P14621, sequence (P14621 whole entry, looked up): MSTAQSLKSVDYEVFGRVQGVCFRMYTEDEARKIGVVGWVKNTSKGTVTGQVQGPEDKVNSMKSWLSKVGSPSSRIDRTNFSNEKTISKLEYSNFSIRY
UniProt Q3SXY8, sequence (Q3SXY8 whole entry, looked up): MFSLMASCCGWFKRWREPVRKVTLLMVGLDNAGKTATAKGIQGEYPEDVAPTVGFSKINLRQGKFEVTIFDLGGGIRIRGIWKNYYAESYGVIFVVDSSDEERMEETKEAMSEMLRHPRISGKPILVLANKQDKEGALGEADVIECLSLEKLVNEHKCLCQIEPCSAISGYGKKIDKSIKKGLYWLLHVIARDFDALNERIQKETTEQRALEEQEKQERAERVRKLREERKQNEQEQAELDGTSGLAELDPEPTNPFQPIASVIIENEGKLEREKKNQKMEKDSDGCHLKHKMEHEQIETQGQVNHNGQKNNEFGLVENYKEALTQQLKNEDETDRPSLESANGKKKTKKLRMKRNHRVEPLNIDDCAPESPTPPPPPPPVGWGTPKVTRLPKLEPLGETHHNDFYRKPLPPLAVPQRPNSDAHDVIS
UniProt P08758, sequence (P08758 whole entry, looked up): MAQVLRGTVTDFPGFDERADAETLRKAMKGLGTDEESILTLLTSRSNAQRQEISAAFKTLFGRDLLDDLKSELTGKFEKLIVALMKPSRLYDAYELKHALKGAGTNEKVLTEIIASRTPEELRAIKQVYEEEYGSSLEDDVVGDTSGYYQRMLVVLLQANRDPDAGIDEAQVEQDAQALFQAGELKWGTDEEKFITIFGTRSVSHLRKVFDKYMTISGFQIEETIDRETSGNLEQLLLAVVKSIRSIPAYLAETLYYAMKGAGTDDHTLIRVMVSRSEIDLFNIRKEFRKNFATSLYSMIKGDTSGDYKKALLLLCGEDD

AIMP2 isoform 2 (UniProt Q13155) was tested. Which log2 fold change did it give?
The log2 fold change was 0.067 (inactive).

Which log2 fold change does the source give for ALDH18A1 isoform 2 (UniProt P54886) here?
Its log2 fold change is -0.093 (inactive).

Which log2 fold change does the source give for ACIN1 (UniProt E7EQT4) here?
The log2 fold change was -0.072 (inactive).

How did the log2 fold change turn out when ANKRD40 (UniProt Q6AI12) was run?
Its log2 fold change is -0.001 (inactive).

For ABRACL (UniProt Q9P1F3), which log2 fold change is on record?
Its log2 fold change is -0.083 (inactive).

For ANKRD10 (UniProt Q9NXR5), which log2 fold change is on record?
Its log2 fold change is 0.036 (inactive).

For ALDH3A1 (UniProt P30838), which log2 fold change is on record?
The log2 fold change was -0.065 (inactive).

Which log2 fold change does the source give for ANXA2 (UniProt H0YL33) here?
Its log2 fold change is -0.196 (inactive).

For ALG3 (UniProt Q92685), which log2 fold change is on record?
The log2 fold change was -0.017 (inactive).

For AGPAT2 (UniProt O15120), which log2 fold change is on record?
Its log2 fold change is 0.018 (inactive).

How did the log2 fold change turn out when ADAM17 (UniProt P78536) was run?
The log2 fold change was 0.002 (inactive).

With ABCA3 (UniProt Q99758) as the target, how does the log2 fold change read?
Its log2 fold change is -0.092 (inactive).

With ARL13B (UniProt Q3SXY8) as the target, how does the log2 fold change read?
The log2 fold change was 0.095 (inactive).

Which log2 fold change does the source give for ACYP2 (UniProt P14621) here?
The log2 fold change was -0.009 (inactive).

For AGGF1 (UniProt Q8N302), which log2 fold change is on record?
The log2 fold change was -0.007 (inactive).

AMDHD2 (UniProt Q9Y303) was tested. Which log2 fold change did it give?
Its log2 fold change is 0.048 (inactive).

With ACLY isoform 2 (UniProt P53396) as the target, how does the log2 fold change read?
Its log2 fold change is -0.027 (inactive).

Which log2 fold change does the source give for ABCC5 (UniProt O15440) here?
The log2 fold change was 0.035 (inactive).

Which log2 fold change does the source give for ANXA5 (UniProt P08758) here?
Its log2 fold change is 0.018 (inactive).

For ANXA13 isoform 2 (UniProt P27216), which log2 fold change is on record?
Its log2 fold change is 0.023 (inactive).

How did the log2 fold change turn out when ABL1 isoform 2 (UniProt P00519) was run?
The log2 fold change was 0.08 (inactive).

For ALKBH7 (UniProt Q9BT30), which log2 fold change is on record?
Its log2 fold change is 0.044 (inactive).

Each target was assayed with NC(=O)c1cnc(N[C@@H]2CCCC[C@@H]2N)nc1Nc1cccc(-n2nccn2)c1 in the same assay as above.
How it was run: as §1

AIMP2 isoform 2 (UniProt Q13155) was tested. Which log2 fold change did it give?
Its log2 fold change is 0.017 (inactive).

For ACIN1 (UniProt E7EQT4), which log2 fold change is on record?
The log2 fold change was 0.041 (inactive).

With ABRACL (UniProt Q9P1F3) as the target, how does the log2 fold change read?
Its log2 fold change is 0.037 (inactive).

How did the log2 fold change turn out when ADD1 isoform 4 (UniProt P35611) was run?
The log2 fold change was -0.109 (inactive).

Which log2 fold change does the source give for ANKRD10 (UniProt Q9NXR5) here?
Its log2 fold change is 0.168 (inactive).

Which log2 fold change does the source give for ALDH3A1 (UniProt P30838) here?
Its log2 fold change is 0.055 (inactive).

With ANXA2 (UniProt H0YL33) as the target, how does the log2 fold change read?
The log2 fold change was -0.078 (inactive).

With ALG3 (UniProt Q92685) as the target, how does the log2 fold change read?
Its log2 fold change is 0.092 (inactive).

How did the log2 fold change turn out when ABCA3 (UniProt Q99758) was run?
Its log2 fold change is 0.001 (inactive).

For ARL13B (UniProt Q3SXY8), which log2 fold change is on record?
Its log2 fold change is 0.131 (inactive).

How did the log2 fold change turn out when ADK, A0A5F9ZH76 was run?
The log2 fold change was -0.083 (inactive).

For ARHGEF2 (UniProt V9GYF0), which log2 fold change is on record?
The log2 fold change was 0.117 (inactive).

With ACYP2 (UniProt P14621) as the target, how does the log2 fold change read?
Its log2 fold change is -0.026 (inactive).

How did the log2 fold change turn out when ABI1 isoform 6 (UniProt Q8IZP0) was run?
The log2 fold change was 0.113 (inactive).

For AGGF1 (UniProt Q8N302), which log2 fold change is on record?
Its log2 fold change is 0.075 (inactive).

How did the log2 fold change turn out when ACTG1 (UniProt K7EM38) was run?
Its log2 fold change is 0.171 (inactive).

For ACLY isoform 2 (UniProt P53396), which log2 fold change is on record?
Its log2 fold change is -0.062 (inactive).

With ANKRD44 isoform 2 (UniProt Q8N8A2) as the target, how does the log2 fold change read?
The log2 fold change was -0.019 (inactive).

For ABCC5 (UniProt O15440), which log2 fold change is on record?
Its log2 fold change is -0.035 (inactive).

For ANKRD30B (UniProt Q9BXX2), which log2 fold change is on record?
Its log2 fold change is 0.059 (inactive).

With AP3D1 isoform 2 (UniProt O14617) as the target, how does the log2 fold change read?
The log2 fold change was 0.034 (inactive).

ANXA5 (UniProt P08758) was tested. Which log2 fold change did it give?
The log2 fold change was 0.01 (inactive).

Which log2 fold change does the source give for ANXA13 isoform 2 (UniProt P27216) here?
The log2 fold change was 0.032 (inactive).

Which log2 fold change does the source give for ABL1 isoform 2 (UniProt P00519) here?
Its log2 fold change is 0.022 (inactive).

With ARMCX5 (UniProt Q6P1M9) as the target, how does the log2 fold change read?
The log2 fold change was 0.02 (inactive).

These targets were tested with NC1(c2ccc(-c3nc4ccn5c(=O)[nH]nc5c4cc3-c3ccccc3)cc2)CCC1 in the same assay as above.
How it was run: as §1

With ACIN1 (UniProt E7EQT4) as the target, how does the log2 fold change read?
The log2 fold change was -0.039 (inactive).

ANKRD40 (UniProt Q6AI12) was tested. Which log2 fold change did it give?
The log2 fold change was -0.119 (inactive).

ABRACL (UniProt Q9P1F3) was tested. Which log2 fold change did it give?
Its log2 fold change is -0.076 (inactive).

How did the log2 fold change turn out when ADD1 isoform 4 (UniProt P35611) was run?
Its log2 fold change is -0.274 (inactive).

For ANKRD10 (UniProt Q9NXR5), which log2 fold change is on record?
The log2 fold change was -0.029 (inactive).

How did the log2 fold change turn out when ALDH3A1 (UniProt P30838) was run?
Its log2 fold change is -0.018 (inactive).

Which log2 fold change does the source give for ALKBH1 (UniProt Q13686) here?
Its log2 fold change is 0.116 (inactive).

ANXA2 (UniProt H0YL33) was tested. Which log2 fold change did it give?
Its log2 fold change is 0.089 (inactive).

How did the log2 fold change turn out when ALG3 (UniProt Q92685) was run?
Its log2 fold change is -0.036 (inactive).

Which log2 fold change does the source give for AGPAT2 (UniProt O15120) here?
Its log2 fold change is 0.02 (inactive).

ADAM17 (UniProt P78536) was tested. Which log2 fold change did it give?
Its log2 fold change is -0.012 (inactive).

ABCA3 (UniProt Q99758) was tested. Which log2 fold change did it give?
Its log2 fold change is -0.019 (inactive).

With ARL13B (UniProt Q3SXY8) as the target, how does the log2 fold change read?
The log2 fold change was 0.013 (inactive).

Which log2 fold change does the source give for ACYP2 (UniProt P14621) here?
Its log2 fold change is 0.019 (inactive).

How did the log2 fold change turn out when AGGF1 (UniProt Q8N302) was run?
The log2 fold change was 0.024 (inactive).

With ANKRD44 isoform 2 (UniProt Q8N8A2) as the target, how does the log2 fold change read?
Its log2 fold change is 0.025 (inactive).

ABCC5 (UniProt O15440) was tested. Which log2 fold change did it give?
Its log2 fold change is -0.015 (inactive).

ANKRD30B (UniProt Q9BXX2) was tested. Which log2 fold change did it give?
Its log2 fold change is -0.051 (inactive).

For AP3D1 isoform 2 (UniProt O14617), which log2 fold change is on record?
Its log2 fold change is -0.121 (inactive).

ANXA5 (UniProt P08758) was tested. Which log2 fold change did it give?
Its log2 fold change is 0.012 (inactive).

Which log2 fold change does the source give for ANXA13 isoform 2 (UniProt P27216) here?
Its log2 fold change is 0.078 (inactive).

How did the log2 fold change turn out when ABL1 isoform 2 (UniProt P00519) was run?
Its log2 fold change is -0.009 (inactive).

Which log2 fold change does the source give for ALKBH7 (UniProt Q9BT30) here?
Its log2 fold change is -0.099 (inactive).

For ARMCX5 (UniProt Q6P1M9), which log2 fold change is on record?
The log2 fold change was -0.027 (inactive).

Reference: the supplement of paper PMC10849652
